PubChem BioAssay AID598 (SRMLSC, 2007)
Among all 85,000 compounds or so, about 5,100 (6%) were called active. For the sample, actives were picked, then their nearest neighbours and some compounds at random. Unmarked numbers belong to inactive results.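 How the source made its calls: active means viability at or below 40%; inactive means viability above 40%.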

Assay: proliferation blockers of H69AR lung cancer cells, primary screen, cell-based, human, 86K library (AID 598);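 further: multidrug resistant small cell line overexpressing MRP-1 efflux transporter; 100% = mean luminescence of untreated control wells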
Settings: H69AR lung tumor viability, ATP luminescence, 72 h; at 10 µM; active compounds read low

For `CCCOC(=O)c1[nH]c2c(c1C)C(=O)CC(c1cccs1)C2` (stereo unspecified), which viability is on record?
Its viability is 34.2% (active).

Which viability does the source give for `CCc1ccc(NC(=O)CN2C(=O)CSC2=O)cc1` here?
Its viability is 93%.

For `CCCNC(=S)N1CCC(NC(=O)C23CC4CC(CC(C4)C2)C3)CC1`, which viability is on record?
The viability was 101%.

With `CCCc1noc2c1/C(=N\O)CCC2` as the compound, how does the viability read?
Its viability is 111%.

With `Cc1ccc(-n2c(SCC(=O)NCc3ccc4c(c3)OCO4)nnc2-c2cccnc2)c(C)c1` as the compound, how does the viability read?
Its viability is 35.1% (active).

With `CCN(CC)C(=O)CN(c1cccc(OC)c1)S(=O)(=O)c1ccc(C)cc1` as the compound, how does the viability read?
Its viability is 82.3%.

Which viability does the source give for `COn1c(=O)c(=O)n(OC)c2ccccc21` here?
The viability was 97.1%.

With `CC(=O)Nc1ccc(OCC(O)CN2CCN(c3ccccc3Cl)CC2)cc1` (stereo unspecified) as the compound, how does the viability read?
The viability was 100%.

For `Cc1ccc(OCC(=O)N/N=C\c2ccco2)c(C)c1`, which viability is on record?
Its viability is 93.4%.

With `Cc1ccc(-c2noc(CSc3nnc(-c4cccs4)n3C)n2)cc1` as the compound, how does the viability read?
The viability was 98.8%.

Which viability does the source give for `CC1CCc2c(sc3nc4n(c(=O)c23)CCS4)C1` (stereo unspecified) here?
The viability was 80.8%.

For `COc1ccc(-c2nn(-c3ccccc3)cc2C(=O)Nc2nccs2)cc1OC`, which viability is on record?
Its viability is 17.2% (active).

Which viability does the source give for `CSc1nc(N)c(C#N)c(-c2ccccc2Cl)c1C#N` here?
Its viability is 21.8% (active).

With `CC(C)c1ccc(-c2noc(C3CCCN(S(C)(=O)=O)C3)n2)cc1` (stereo unspecified) as the compound, how does the viability read?
Its viability is 106%.

For `CCOC(=O)c1ccc2c(c1)nc(C)n2CC`, which viability is on record?
Its viability is 113%.

With `COc1cccc(-c2nnc(NC(=O)c3ccc(S(=O)(=O)N(CC(C)C)CC(C)C)cc3)o2)c1` as the compound, how does the viability read?
Its viability is 13.2% (active).

For `COc1cc(C(=O)Nc2nccs2)cc(OC)c1OC`, which viability is on record?
The viability was 84.2%.

Which viability does the source give for `COc1ccc(NC(=O)C(CC(C)C)NS(=O)(=O)c2ccc3c(c2)CCN3C(C)=O)cc1OC` (stereo unspecified) here?
The viability was 90.6%.

For `CS(=O)(=O)N(Cc1nc2sc3c(c2c(=O)[nH]1)CCCC3)C1CCCCC1`, which viability is on record?
Its viability is 16.8% (active).

With `O=C(CSc1nnc(-c2cccnc2)n1Cc1ccco1)c1ccc(Cl)cc1` as the compound, how does the viability read?
The viability was 95.3%.

With `Clc1ccc(C2CC(c3cccs3)n3ncnc3N2)cc1Cl` (stereo unspecified) as the compound, how does the viability read?
The viability was 35.8% (active).

For `CCC1(C)Cc2c(sc3nc(SC)nc(N)c23)CO1` (stereo unspecified), which viability is on record?
The viability was 62.6%.

Which viability does the source give for `CCOc1ccc(C2C(C(=O)O)c3ccccc3C(=O)N2CCN2CCOCC2)cc1` (stereo unspecified) here?
Its viability is 85.1%.

With `CC1(C)Cc2cccc(OCC(N)=O)c2O1` as the compound, how does the viability read?
Its viability is 102%.

With `CCOC(=O)C1CCc2nc3ccccc3c(=O)n21` (stereo unspecified) as the compound, how does the viability read?
Its viability is 96.6%.

With `Cn1c(=O)c2c(ncn2CC(=O)N2CCN(c3ccccc3)CC2)n(C)c1=O` as the compound, how does the viability read?
Its viability is 105%.

Which viability does the source give for `COC(=O)c1ccc(N(CC(=O)NC2CCCC2)C(=O)CNC(=O)c2ccco2)cc1` here?
Its viability is 94.9%.

Which viability does the source give for `CCNC(=O)c1sccc1-n1cccc1` here?
Its viability is 103%.

Which viability does the source give for `O=C1CCCCC(=O)c2ccccc2N1` here?
Its viability is 102%.

For `Cc1cnc(NC(=O)CSc2nnc(C)s2)s1`, which viability is on record?
Its viability is 81.4%.

With `Nc1c(C(=O)NCc2ccccc2)sc2nc3c(cc12)C(=O)CCC3` as the compound, how does the viability read?
Its viability is 65.5%.

With `CCc1ccc2c(c1)C1(NN=C(c3ccccc3)S1)C(=O)N2` (stereo unspecified) as the compound, how does the viability read?
The viability was 15.2% (active).

For `Cc1ccc(C(=O)Nc2ccccc2C(=O)NC2CCCCC2)cc1S(=O)(=O)N1CCOCC1`, which viability is on record?
The viability was 73%.

Which viability does the source give for `CCn1nnnc1SCC(=O)c1ccc(C)cc1C` here?
The viability was 101%.

With `COc1cccc2cc(C(=O)N3CCN(C(=O)c4ccccc4)CC3)c(=O)oc12` as the compound, how does the viability read?
The viability was 89.3%.

Which viability does the source give for `Cc1ccc(SCC(=O)Nc2ncc(C)s2)cc1` here?
The viability was 94.5%.

Which viability does the source give for `CCCc1nnc(NC(=O)c2cccs2)s1` here?
Its viability is 102%.

Which viability does the source give for `CCC(C)NC(=O)C1CCCN(C(=O)NC2CCCCC2)C1` (stereo unspecified) here?
The viability was 94.6%.

Which viability does the source give for `Cn1c(C(=O)NCCN2CCc3ccccc3C2)cc2c(=O)[nH]c3ccccc3c21` here?
Its viability is 61.7%.

For `CCC(O)CNc1nc(-n2nc(C)cc2C)nc2sc3c(c12)CC(C)(C)OC3` (stereo unspecified), which viability is on record?
The viability was 44.6%.

With `O=C(CCN1CCc2ccccc2C(O)(c2ccccc2)C1)c1ccc2c(c1)OCCO2` (stereo unspecified) as the compound, how does the viability read?
The viability was -0.08% (active).

For `CCCc1[nH]nc2c1C(c1ccc(OC(=O)c3ccco3)cc1)C(C#N)=C(N)O2` (stereo unspecified), which viability is on record?
The viability was 97.7%.

With `COc1ccc(N(CC(=O)NC2CCCCC2)C(=O)CNC(=O)c2ccco2)c(OC)c1` as the compound, how does the viability read?
Its viability is 97.8%.

Which viability does the source give for `COc1cccc(NC(=O)Cc2ccc(C)cc2)c1` here?
Its viability is 97.9%.

For `CCOC(=O)C1=C(C)N=c2s/c(=C\C(=O)OC)c(=O)n2C1c1ccc(OC)cc1` (stereo unspecified), which viability is on record?
The viability was 10.6% (active).

For `CC(C)C(OC(=O)c1cccs1)C(=O)NC1CCCCC1` (stereo unspecified), which viability is on record?
The viability was 101%.
